# Test results as given in PMC11006913.
# Positions count from the first letter of the chain named.
# What was measured:
# Test in all cases: PBM; 200 nM protein, PBS
# Conditions in all cases: dsDNA, one strand shown
# [1] = biological target: HESX1 (Homo sapiens, UniProt Q9UBX0 95-180, R109Q)
# [2] = biological target: HESX1 (Homo sapiens, UniProt Q9UBX0 95-180, P111T)
# [3] = biological target: CRX (Homo sapiens, UniProt O43186 26-111)
# [4] = biological target: CRX (Homo sapiens, UniProt O43186 26-111, E42D)
# Sequence of CRX (Homo sapiens, UniProt O43186 26-111, E42D) (O43186 26-111 E42D): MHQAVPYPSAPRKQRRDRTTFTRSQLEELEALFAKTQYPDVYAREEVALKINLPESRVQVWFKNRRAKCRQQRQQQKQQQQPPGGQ
# [5] = biological target: CRX (Homo sapiens, UniProt O43186 26-111, R41L)
# Sequence of CRX (Homo sapiens, UniProt O43186 26-111, R41L) (O43186 26-111 R41L): as the sequence (O43186 26-111 E42D) above, with R16L, D17E counted along it
# [6] = biological target: HOXA4 (Homo sapiens, UniProt Q00056 201-287, W262F)
# Sequence of HOXA4 (Q00056 201-287 W262F): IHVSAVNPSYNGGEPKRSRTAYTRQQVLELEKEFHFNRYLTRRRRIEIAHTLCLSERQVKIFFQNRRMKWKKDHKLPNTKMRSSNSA
# [7] = biological target: ALX4 (Homo sapiens, UniProt Q9H161 200-286)
# Sequence of ALX4 (Homo sapiens, UniProt Q9H161 200-286) (Q9H161 200-286): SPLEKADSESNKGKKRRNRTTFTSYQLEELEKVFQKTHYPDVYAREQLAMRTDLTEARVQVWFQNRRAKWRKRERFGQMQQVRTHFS
# [8] = biological target: ALX4 (Homo sapiens, UniProt Q9H161 200-286, Q225E)
# Sequence of ALX4 (Homo sapiens, UniProt Q9H161 200-286, Q225E) (Q9H161 200-286 Q225E): as the sequence (Q9H161 200-286) above, with Q26E counted along it
# [9] = biological target: ALX3 (Homo sapiens, UniProt O95076 139-225, N203Q)
# Sequence of ALX3 (Homo sapiens, UniProt O95076 139-225, N203Q) (O95076 139-225 N203Q): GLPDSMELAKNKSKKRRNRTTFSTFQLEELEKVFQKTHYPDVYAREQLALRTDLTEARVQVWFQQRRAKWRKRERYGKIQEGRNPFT
# [10] = biological target: ALX3 (Homo sapiens, UniProt O95076 139-225)
# Sequence of ALX3 (Homo sapiens, UniProt O95076 139-225) (O95076 139-225): as the sequence (O95076 139-225 N203Q) above, with Q65N counted along it
# [11] = biological target: VAX1 (Homo sapiens, UniProt Q5SQQ9 86-172)
# Sequence of VAX1 (Homo sapiens, UniProt Q5SQQ9 86-172) (Q5SQQ9 86-172): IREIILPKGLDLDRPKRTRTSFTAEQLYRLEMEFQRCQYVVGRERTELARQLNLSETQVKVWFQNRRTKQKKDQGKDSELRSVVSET
# [12] = biological target: ALX3 (Homo sapiens, UniProt O95076 139-225, L168Q)
# Sequence of ALX3 (Homo sapiens, UniProt O95076 139-225, L168Q) (O95076 139-225 L168Q): as the sequence (O95076 139-225 N203Q) above, with L30Q, Q65N counted along it
# [13] = biological target: ALX3 (Homo sapiens, UniProt O95076 139-225, L168V)
# Sequence of ALX3 (Homo sapiens, UniProt O95076 139-225, L168V) (O95076 139-225 L168V): as the sequence (O95076 139-225 N203Q) above, with L30V, Q65N counted along it
# [14] = biological target: VAX1 (Homo sapiens, UniProt Q5SQQ9 86-172, T142I)
# Sequence of VAX1 (Homo sapiens, UniProt Q5SQQ9 86-172, T142I) (Q5SQQ9 86-172 T142I): as the sequence (Q5SQQ9 86-172) above, with T57I counted along it
# [15] = biological target: ALX3 (Homo sapiens, UniProt O95076 139-225, N203S)
# Sequence of ALX3 (Homo sapiens, UniProt O95076 139-225, N203S) (O95076 139-225 N203S): as the sequence (O95076 139-225 N203Q) above, with Q65S counted along it
# [16] = biological target: HOXD13 (Homo sapiens, UniProt P35453 263-343)
# Sequence of HOXD13 (P35453 263-343): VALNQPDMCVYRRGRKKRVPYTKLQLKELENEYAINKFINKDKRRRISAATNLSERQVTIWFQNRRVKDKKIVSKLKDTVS
# [17] = biological target: T1, PAX4 (Homo sapiens, UniProt O43316 9-242, F177V)
# T1 sequence: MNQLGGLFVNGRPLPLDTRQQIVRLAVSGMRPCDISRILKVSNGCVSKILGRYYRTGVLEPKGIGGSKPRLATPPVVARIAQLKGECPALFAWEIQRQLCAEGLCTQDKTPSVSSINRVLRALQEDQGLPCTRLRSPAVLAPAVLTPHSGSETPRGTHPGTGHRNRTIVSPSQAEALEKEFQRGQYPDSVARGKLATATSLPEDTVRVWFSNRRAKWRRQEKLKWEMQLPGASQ
# [18] = biological target: T2, PAX4 (Homo sapiens, UniProt O43316 9-242, F177Y)
# T2 sequence: T1 sequence with V169Y
# [19] = biological target: HOXB9 (Homo sapiens, UniProt P17482 171-250, T197M)
# Sequence of HOXB9 (P17482 171-250 T197M): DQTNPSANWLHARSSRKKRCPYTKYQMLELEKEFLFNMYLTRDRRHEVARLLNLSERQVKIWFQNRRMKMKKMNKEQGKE
# [20] = biological target: PRRX1 (Homo sapiens, UniProt P54821 80-166)
# Sequence of PRRX1 (P54821 80-166): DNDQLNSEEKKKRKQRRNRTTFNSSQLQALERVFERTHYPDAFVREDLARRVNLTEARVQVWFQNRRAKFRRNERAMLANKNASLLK
# Sequence of HESX1 (Homo sapiens, UniProt Q9UBX0 95-180, R109Q) (Q9UBX0 95-180 R109Q): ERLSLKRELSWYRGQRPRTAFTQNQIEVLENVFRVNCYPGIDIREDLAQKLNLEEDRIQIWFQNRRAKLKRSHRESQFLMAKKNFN
# Sequence of HESX1 (Homo sapiens, UniProt Q9UBX0 95-180, P111T) (Q9UBX0 95-180 P111T): as the sequence (Q9UBX0 95-180 R109Q) above, with Q15R, P17T counted along it
# Sequence of CRX (Homo sapiens, UniProt O43186 26-111) (O43186 26-111): as the sequence (O43186 26-111 E42D) above, with D17E counted along it
sequence,measurement,setting,value
CCGCGTCG,binding signal,[1],"6.5 upbm affinity estimate (log intensity, higher = more binding, comparable within an allelic series)"
same,binding signal,[2],"6.49 upbm affinity estimate (log intensity, higher = more binding, comparable within an allelic series)"
CCGGCGCG,binding signal,[3],"8.33 upbm affinity estimate (log intensity, higher = more binding, comparable within an allelic series)"
same,binding signal,[4],"8.4 upbm affinity estimate (log intensity, higher = more binding, comparable within an allelic series)"
same,binding signal,[5],"8.36 upbm affinity estimate (log intensity, higher = more binding, comparable within an allelic series)"
CCGGAGCC,binding signal,[6],"9.84 upbm affinity estimate (log intensity, higher = more binding, comparable within an allelic series)"
CTAATTGC,binding signal,[7],"13.6 upbm affinity estimate (log intensity, higher = more binding, comparable within an allelic series)"
same,binding signal,[8],"12.8 upbm affinity estimate (log intensity, higher = more binding, comparable within an allelic series)"
same,binding signal,[9],"8.22 upbm affinity estimate (log intensity, higher = more binding, comparable within an allelic series)"
same,binding signal,[10],"12.3 upbm affinity estimate (log intensity, higher = more binding, comparable within an allelic series)"
same,binding signal,[1],"8.98 upbm affinity estimate (log intensity, higher = more binding, comparable within an allelic series)"
same,binding signal,[11],"13 upbm affinity estimate (log intensity, higher = more binding, comparable within an allelic series)"
same,binding signal,[12],"10.3 upbm affinity estimate (log intensity, higher = more binding, comparable within an allelic series)"
same,binding signal,[2],"10.9 upbm affinity estimate (log intensity, higher = more binding, comparable within an allelic series)"
same,binding signal,[13],"9.7 upbm affinity estimate (log intensity, higher = more binding, comparable within an allelic series)"
same,binding signal,[14],"12.9 upbm affinity estimate (log intensity, higher = more binding, comparable within an allelic series)"
same,binding signal,[6],"11.4 upbm affinity estimate (log intensity, higher = more binding, comparable within an allelic series)"
same,binding signal,[15],"8.29 upbm affinity estimate (log intensity, higher = more binding, comparable within an allelic series)"
AATAAGTG,binding signal,[16],"10.6 upbm affinity estimate (log intensity, higher = more binding, comparable within an allelic series)"
CCAGCGCG,binding signal,[1],"6.45 upbm affinity estimate (log intensity, higher = more binding, comparable within an allelic series)"
same,binding signal,[2],"6.49 upbm affinity estimate (log intensity, higher = more binding, comparable within an allelic series)"
ACGGCTGG,binding signal,[17],"9.33 upbm affinity estimate (log intensity, higher = more binding, comparable within an allelic series)"
same,binding signal,[18],"9.33 upbm affinity estimate (log intensity, higher = more binding, comparable within an allelic series)"
CGAACGCC,binding signal,[3],"7.92 upbm affinity estimate (log intensity, higher = more binding, comparable within an allelic series)"
same,binding signal,[4],"8.15 upbm affinity estimate (log intensity, higher = more binding, comparable within an allelic series)"
same,binding signal,[5],"8.11 upbm affinity estimate (log intensity, higher = more binding, comparable within an allelic series)"
CTTCCGTC,binding signal,[1],"6.56 upbm affinity estimate (log intensity, higher = more binding, comparable within an allelic series)"
same,binding signal,[2],"6.55 upbm affinity estimate (log intensity, higher = more binding, comparable within an allelic series)"
CGGTCCAA,binding signal,[3],"8.48 upbm affinity estimate (log intensity, higher = more binding, comparable within an allelic series)"
same,binding signal,[4],"8.43 upbm affinity estimate (log intensity, higher = more binding, comparable within an allelic series)"
same,binding signal,[5],"8.25 upbm affinity estimate (log intensity, higher = more binding, comparable within an allelic series)"
CGGACCCG,binding signal,[3],"8.38 upbm affinity estimate (log intensity, higher = more binding, comparable within an allelic series)"
same,binding signal,[4],"8.29 upbm affinity estimate (log intensity, higher = more binding, comparable within an allelic series)"
same,binding signal,[5],"8.36 upbm affinity estimate (log intensity, higher = more binding, comparable within an allelic series)"
CCCGGCGG,binding signal,[7],"7.89 upbm affinity estimate (log intensity, higher = more binding, comparable within an allelic series)"
same,binding signal,[8],"8.11 upbm affinity estimate (log intensity, higher = more binding, comparable within an allelic series)"
ACCCGGGC,binding signal,[17],"9.22 upbm affinity estimate (log intensity, higher = more binding, comparable within an allelic series)"
same,binding signal,[18],"9.24 upbm affinity estimate (log intensity, higher = more binding, comparable within an allelic series)"
CGGGCTCC,binding signal,[19],"8.02 upbm affinity estimate (log intensity, higher = more binding, comparable within an allelic series)"
same,binding signal,[7],"7.48 upbm affinity estimate (log intensity, higher = more binding, comparable within an allelic series)"
same,binding signal,[8],"7.51 upbm affinity estimate (log intensity, higher = more binding, comparable within an allelic series)"
same,binding signal,[9],"7.6 upbm affinity estimate (log intensity, higher = more binding, comparable within an allelic series)"
same,binding signal,[17],"8.99 upbm affinity estimate (log intensity, higher = more binding, comparable within an allelic series)"
same,binding signal,[10],"7.17 upbm affinity estimate (log intensity, higher = more binding, comparable within an allelic series)"
same,binding signal,[18],"8.93 upbm affinity estimate (log intensity, higher = more binding, comparable within an allelic series)"
same,binding signal,[11],"6.15 upbm affinity estimate (log intensity, higher = more binding, comparable within an allelic series)"
same,binding signal,[12],"7.45 upbm affinity estimate (log intensity, higher = more binding, comparable within an allelic series)"
same,binding signal,[13],"7.45 upbm affinity estimate (log intensity, higher = more binding, comparable within an allelic series)"
same,binding signal,[14],"6.61 upbm affinity estimate (log intensity, higher = more binding, comparable within an allelic series)"
same,binding signal,[6],"9.68 upbm affinity estimate (log intensity, higher = more binding, comparable within an allelic series)"
same,binding signal,[15],"7.54 upbm affinity estimate (log intensity, higher = more binding, comparable within an allelic series)"
same,binding signal,[20],"8.33 upbm affinity estimate (log intensity, higher = more binding, comparable within an allelic series)"
ACGGCGGC,binding signal,[11],"7.01 upbm affinity estimate (log intensity, higher = more binding, comparable within an allelic series)"
same,binding signal,[14],"7.25 upbm affinity estimate (log intensity, higher = more binding, comparable within an allelic series)"
CGCCCGAG,binding signal,[19],"8.29 upbm affinity estimate (log intensity, higher = more binding, comparable within an allelic series)"
ACGCGCAG,binding signal,[20],"9.2 upbm affinity estimate (log intensity, higher = more binding, comparable within an allelic series)"
CACGCGTG,binding signal,[20],"9.41 upbm affinity estimate (log intensity, higher = more binding, comparable within an allelic series)"
ATTACGTA,binding signal,[3],"10.5 upbm affinity estimate (log intensity, higher = more binding, comparable within an allelic series)"
same,binding signal,[4],"10.4 upbm affinity estimate (log intensity, higher = more binding, comparable within an allelic series)"
same,binding signal,[5],"10.2 upbm affinity estimate (log intensity, higher = more binding, comparable within an allelic series)"
AATTAGCT,binding signal,[7],"13.6 upbm affinity estimate (log intensity, higher = more binding, comparable within an allelic series)"
same,binding signal,[8],"12.7 upbm affinity estimate (log intensity, higher = more binding, comparable within an allelic series)"
same,binding signal,[9],"8.34 upbm affinity estimate (log intensity, higher = more binding, comparable within an allelic series)"
same,binding signal,[17],"10.4 upbm affinity estimate (log intensity, higher = more binding, comparable within an allelic series)"
same,binding signal,[10],"12.2 upbm affinity estimate (log intensity, higher = more binding, comparable within an allelic series)"
same,binding signal,[18],"10.9 upbm affinity estimate (log intensity, higher = more binding, comparable within an allelic series)"
same,binding signal,[1],"8.93 upbm affinity estimate (log intensity, higher = more binding, comparable within an allelic series)"
same,binding signal,[12],"10.3 upbm affinity estimate (log intensity, higher = more binding, comparable within an allelic series)"
same,binding signal,[2],"10.4 upbm affinity estimate (log intensity, higher = more binding, comparable within an allelic series)"
same,binding signal,[13],"9.87 upbm affinity estimate (log intensity, higher = more binding, comparable within an allelic series)"
same,binding signal,[6],"11.5 upbm affinity estimate (log intensity, higher = more binding, comparable within an allelic series)"
same,binding signal,[15],"8.56 upbm affinity estimate (log intensity, higher = more binding, comparable within an allelic series)"
CCGGTGGC,binding signal,[16],"9.29 upbm affinity estimate (log intensity, higher = more binding, comparable within an allelic series)"
same,binding signal,[11],"7.31 upbm affinity estimate (log intensity, higher = more binding, comparable within an allelic series)"
same,binding signal,[14],"7.45 upbm affinity estimate (log intensity, higher = more binding, comparable within an allelic series)"
CCAGCCAG,binding signal,[19],"8.47 upbm affinity estimate (log intensity, higher = more binding, comparable within an allelic series)"
same,binding signal,[16],"9.59 upbm affinity estimate (log intensity, higher = more binding, comparable within an allelic series)"
CGTGCACG,binding signal,[19],"8.83 upbm affinity estimate (log intensity, higher = more binding, comparable within an allelic series)"
same,binding signal,[20],"9.56 upbm affinity estimate (log intensity, higher = more binding, comparable within an allelic series)"
CATGCGCC,binding signal,[19],"8.7 upbm affinity estimate (log intensity, higher = more binding, comparable within an allelic series)"
GCGACGCC,binding signal,[11],"7.12 upbm affinity estimate (log intensity, higher = more binding, comparable within an allelic series)"
same,binding signal,[14],"7.24 upbm affinity estimate (log intensity, higher = more binding, comparable within an allelic series)"
CCGACCTC,binding signal,[16],"9.45 upbm affinity estimate (log intensity, higher = more binding, comparable within an allelic series)"
CGGTCGGC,binding signal,[7],"8.27 upbm affinity estimate (log intensity, higher = more binding, comparable within an allelic series)"
same,binding signal,[8],"7.99 upbm affinity estimate (log intensity, higher = more binding, comparable within an allelic series)"
same,binding signal,[9],"7.66 upbm affinity estimate (log intensity, higher = more binding, comparable within an allelic series)"
same,binding signal,[10],"7.68 upbm affinity estimate (log intensity, higher = more binding, comparable within an allelic series)"
same,binding signal,[12],"7.79 upbm affinity estimate (log intensity, higher = more binding, comparable within an allelic series)"
same,binding signal,[13],"7.75 upbm affinity estimate (log intensity, higher = more binding, comparable within an allelic series)"
same,binding signal,[15],"7.69 upbm affinity estimate (log intensity, higher = more binding, comparable within an allelic series)"
CACGGGCC,binding signal,[9],"7.64 upbm affinity estimate (log intensity, higher = more binding, comparable within an allelic series)"
same,binding signal,[10],"7.66 upbm affinity estimate (log intensity, higher = more binding, comparable within an allelic series)"
same,binding signal,[12],"7.64 upbm affinity estimate (log intensity, higher = more binding, comparable within an allelic series)"
same,binding signal,[13],"7.58 upbm affinity estimate (log intensity, higher = more binding, comparable within an allelic series)"
same,binding signal,[15],"7.68 upbm affinity estimate (log intensity, higher = more binding, comparable within an allelic series)"
CGGCGCCG,binding signal,[20],"9.48 upbm affinity estimate (log intensity, higher = more binding, comparable within an allelic series)"
